TTR transcr act – activators of transthyretin transcription. activation, % at 16.7 µM. SH-SY5Y TTR promoter Gaussia luciferase, luminescence; 100% = recombinant luciferase protein wells. 92,000 tested, 1.3% active;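 active means activation above the mean of all tested compounds plus 3 SD, cut at about 9.5% in these data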;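 further: cells exposed to compounds for one day before reading; 0% = median of all test compound wells on the plate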
HuH7 TTR inh – decreases TTR transcription in HuH7 cells in activator counter-screen. shares compounds with TTR transcr act. HuH7 TTR promoter-Gaussia luciferase reporter, luminescence. inhibition, % at 16.7 µM. 1,100 tested, 4% active;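 active means average inhibition above the solvent-only control wells' mean plus 3 SD, cut at about 15% in these data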;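 further: 0% = cells with DMSO only and 100% = cells with inhibitor control FD; inhibitors lower well luminescence so higher value means more inhibition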
TTR act confirm – human TTR transcription activation, confirmation; shares compounds with TTR transcr act; activation, % at 16.7 µM; SHSY5Y TTR promoter Gaussia luciferase, luminescence; 100% = purified Lucia enzyme wells, no cells; 1,100 tested, under 10 active;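 active means mean activation above a set limit taken from the earlier primary screen, cut at about 11% in these data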;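 further: 0% = DMSO-treated cells and 100% = recombinant Lucia luciferase without cells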
An asterisk follows results filed as active. This excerpt belongs to a sample that is enriched for hits.

SMILES | TTR transcr act | others
COc1ccccc1C(=O)C1CCCN(C(=O)c2cc(CC(C)C)nc(C)n2)C1 (configuration not stated) | 19* | HuH7 TTR inh=-15;TTR act confirm=0
CC(=O)N(C)c1cccc([N+](=O)[O-])c1 | 0
CCCC1CCC2(CC1)CCC2OC(=S)Nc1ccc(N(C)C)cc1 (configuration not stated) | 2
Cc1c(C(=O)O)cccc1-n1c(C)cc(C=O)c1C | 0
N#CCCN(Cc1cccnc1)C(=S)NC1CC2C=CC1C2 (configuration not stated) | 10* | HuH7 TTR inh=-9;TTR act confirm=1
CN(CC(=O)Nc1ccc(S(N)(=O)=O)cc1)C1CCCCC1 | -1
CC1(c2ccccc2)NC(=O)N(CC(=O)Nc2ccc3c(c2)OCO3)C1=O (configuration not stated) | -1
c1ccc(Cc2noc(CN3CCN(C4CCc5ccccc5C4)CC3)n2)cc1 (configuration not stated) | -1
O=C(Cc1ccccc1)NN1C(=O)C2C3C=CC(C4CC34)C2C1=O (configuration not stated) | 10* | HuH7 TTR inh=-13;TTR act confirm=-1
O=C(Cc1cccc(NC(=O)C2CCCN(C(=O)c3ccccc3)C2)c1)Nc1ccc(C(=O)N2CCCCC2)cc1 (configuration not stated) | 1
CCc1c(C)sc(NC(=O)CSc2nc3c(c(C(F)(F)F)n2)CCc2ccccc2-3)c1C#N | 0
O=C(O)CCc1ccc(-c2ccc(F)cc2)n1CC1CCCO1 (configuration not stated) | 0
CC(NC(=O)C1CCC1)c1ccc2c(c1)OCO2 (configuration not stated) | -2
O=C(Nc1ccc(OCC(F)(F)C(F)F)c(C(F)(F)F)c1)c1ccc(Cl)cc1 | -7
O=S(=O)(Nc1ccccn1)c1ccc(Br)cc1 | 2
CC(=O)N1CCN(Cc2nc3cc(NC(=O)Cn4nc(C)c5ccccc5c4=O)ccc3n2C)CC1 | 2
Cc1nc(C)c(-c2ccc(SCc3ccccc3C)nn2)s1 | 16* | HuH7 TTR inh=8;TTR act confirm=-1
COc1ccc(-c2noc(CCC(=O)Nc3nc4ccccc4s3)n2)cc1 | 6
O=[N+]([O-])c1cccc(NC(=S)NCc2ccncc2)c1 | -1
Fc1ccccc1CSc1nnc(-c2cccs2)o1 | -1
COC(=O)c1cn(-c2ccccc2)nc1-c1ccc(OC)cc1 | -3
CC1(C)OC2OC(COC(=O)c3ccc([N+](=O)[O-])cc3)C3OC(C)(C)OC3C2O1 (configuration not stated) | 0
CCN(C[C@H]1N[C@@](C)(C(=O)OC)[C@H]2C(=O)N(Cc3ccccc3)C(=O)[C@@H]12)C(=O)COC | -1
O=C(NCc1ccncc1)c1ccc(Br)o1 | 2
COc1c2ccoc2c(OC[C@@H](OC(C)=O)C(C)(C)O)c2oc(=O)ccc12 | 1
SMILES | TTR transcr act | others
CCCc1cc(=O)c2ccc(OCC(C)=O)cc2o1 | 0
O=S(=O)(NCc1cccs1)NCc1ccccc1F | 4
Cc1ccc(S(=O)(=O)N2[C@@H](c3ccc(Br)cc3)C(C(=O)O)=CC[C@H]2c2ccc(Cl)c(Cl)c2)cc1 | 0
CS(=O)(=O)N1CCCC(C(=O)Nc2cccc(F)c2)C1 (configuration not stated) | 0
C=CCN(CC=C)CC(=O)Nn1c(C)ccc1C | 2
Cc1ccccc1CSc1nnc(C)c(=O)[nH]1 | 0
CCOC(=O)Cn1c(=O)sc2ccccc21 | 17* | HuH7 TTR inh=-4;TTR act confirm=0
On1c(-c2ccccc2)nc2ccccc21 | 11* | HuH7 TTR inh=-8;TTR act confirm=0
O=C(NCC1CC1)c1ccc(Nc2nc3ccc(Br)cc3[nH]2)cc1 | 34* | HuH7 TTR inh=1;TTR act confirm=-1
COCCCNCCCCOc1ccc(OCc2ccccc2)cc1 | 34* | HuH7 TTR inh=-11;TTR act confirm=0
O=C(NNC(=O)c1ccco1)c1ccc(NS(=O)(=O)c2cccs2)cc1 | 14* | HuH7 TTR inh=-8;TTR act confirm=0
Cc1ccc(CNc2ncnc3[nH]ncc23)cc1 | 1
Cc1ccc(NC(=O)c2ccc3snnc3c2)cc1C | -1
COC(=O)c1cnn(-c2ccc(F)cc2F)c1/C=N/NC(=S)Nc1ccccc1 | -1
C=CCOc1cccc(CNn2nnnc2N)c1 | 2
COc1ccc2[nH]c3c(c2c1)CCN[C@]31C(=O)N(C)c2ccccc21 | 0
COC(=O)[C@@H]1[C@@H](C)N(Cc2ccccc2)C(=O)N[C@H]1c1cccc(C(F)(F)F)c1 | -4
COc1ccc(-c2cc(C(F)(F)F)n3nc(C(=O)N4CCOCC4)nc3n2)cc1 | 3
Cc1ccc(CNC(=O)COC(=O)[C@@H]2CC(O)CN2S(=O)(=O)c2ccc3c(c2)OCCO3)cc1 (some centres not stated) | 4
O=S(=O)(c1ccc(SCCOc2ccc(Cl)cc2)nc1)N1CCCC1 | 21* | HuH7 TTR inh=7;TTR act confirm=-1
COC(=O)c1cnc(NNS(=O)(=O)c2ccc(Cl)cc2)nc1C(F)(F)F | 11* | HuH7 TTR inh=-14;TTR act confirm=-1
Cc1cccc(C(C)C)c1NC(=O)C1CCN(S(=O)(=O)c2ccccc2)CC1 | -3
O=C(NCc1ccccn1)c1ccc(Cl)cc1Cl | 0
CCOc1ccc(NC(=O)CN2CCN(CC(=O)Nc3ccc(C(=O)OC)cc3)CC2)cc1 | -1
COc1cc(OC)cc(C(=O)N2CCN(C3CCCCC3)CC2)c1 | 6
SMILES | TTR transcr act | others
CCOC(=O)N1N=C(CC)CC1(O)C(F)(F)F (configuration not stated) | 0
O=C(Nc1ccc2oc(-c3ccncc3)nc2c1)c1ccc2c(c1)OCCO2 | -1
COc1ccc2cc3c(N)nn(C(=O)c4ccccc4[N+](=O)[O-])c3nc2c1 | 26* | HuH7 TTR inh=26*;TTR act confirm=-1
CCOC(=O)CCCC(=O)N1CCOCCOCCN(C(=O)CCCC(=O)OCC)CCOCCOCC1 | -1
CC1CCN(C(=O)CSc2nnc(-c3cccs3)o2)CC1 | -1
O=C(NCc1ccccc1)Nc1nnc([C@@H]2C[C@H](O)[C@@H](CO)O2)s1 | 1
CC1CN(CCC(=O)Nc2ccccc2F)CC(C)O1 (configuration not stated) | 0
Cc1ccccc1NC(=O)C12CC3CCC1(C)C3(C)CO2 (configuration not stated) | 14* | HuH7 TTR inh=-15;TTR act confirm=0
C=CCN1C(=O)/C(=C2/Sc3ccccc3N2CCCS(=O)(=O)O)SC1=S | -2
CCN(CC)C(=O)C1=C(C)N(CCC2=CCCCC2)C(=O)C(CC(=O)NCCCCc2ccccc2)C1 (configuration not stated) | -2
Cc1cccc(OCC(=O)NC2CCCc3ccccc32)c1C (configuration not stated) | 0
O=C(NCc1ccccc1)c1cc(=O)c2ccccc2o1 | 26* | HuH7 TTR inh=-13;TTR act confirm=4
Cc1ccc(NC(=O)c2cc(-c3ccccc3)n[nH]2)cc1 | 0
O=C(N/N=C/C(Br)=C/c1ccccc1)c1ccc([N+](=O)[O-])cc1 | -3
O=C(NCCc1ccccc1)OCc1cn(-c2c(F)cccc2F)nn1 | 1
CCCc1cc(Nc2ccc(C)cc2)n2ncnc2n1 | -2
CC(=O)c1ccc(OCC(O)CNCc2ccc3c(c2)OCO3)cc1 (configuration not stated) | 0
CN(C)S(=O)(=O)c1ccc(S(=O)(=O)N(CC(=O)Nc2ccccc2)CC2CCCO2)cc1 (configuration not stated) | 0
COc1ccc(S(=O)(=O)NCc2cccnc2)c(Cl)c1Cl | 3
O=C(Nc1ccccc1C(=O)NC(Cc1ccc(O)cc1)C(=O)O)c1ccccc1 (configuration not stated) | 2
Cc1cc(C(=O)N2CCN(c3ccccn3)CC2)no1 | -1
Cn1c(NC(=O)Cc2cccs2)cc(=O)n(C)c1=O | 2
CN(c1ccccc1)S(=O)(=O)c1cccc(NC(=O)CSc2nnc(C3CC3)n2C)c1 | 2
O=C(CCc1ccccc1)Nc1nnc(-c2ccccn2)o1 | 1
Cc1cccc(NC(=O)CSc2nnc(C)n2Cc2ccccc2)c1 | 6
CC1CCN(CC(=O)NCCc2ccc(F)cc2)CC1 | -1
Cc1ccccc1CN1CCN(S(=O)(=O)c2cccc3nsnc23)CC1 | 12* | HuH7 TTR inh=-17;TTR act confirm=1
COC(=O)c1ccc(COc2cc([N+](=O)[O-])cc3cccnc23)o1 | -3
